# Laboratory results reported in PubChem BioAssay (EPA / NIEHS).
# The source made the active and inactive calls. The calls were made as follows: active = hit-call score of the fitted dose curve at least 0.9, where 1 is the maximum; inactive = score below 0.9.
# How the values were obtained:
# [1] = APR_HepG2_CellCycleArrest_24hr: Apredica 24-hour HepG2 Assay for Cell Cycle Arrest (AID 2282905); details: imaging, actives raise or lower the signal;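 also: cell cycle arrest scored as ratio of 2N to 4N nuclear DNA content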
# How it was run: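 Cell cycle arrest is scored from nuclear DNA content measured by high-content imaging of Hoechst 33342-stained HepG2 cells following 24-hour treatment at ten concentrations up to 200 uM, with DMSO as baseline.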
# [2] = APR_HepG2_NuclearSize_24hr: Apredica 24-hour HepG2 Assay for Nuclear Size (AID 2282907); details: high-content imaging, actives raise or lower the signal
# How it was run: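 Compounds in DMSO (final 0.5%) were added to human HepG2 hepatoma cells at ten concentrations up to 200 uM for 24 hr. Fixed nuclei were stained with Hoechst 33342, and nuclear diameter was quantified from automated images.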
# [3] = APR_HepG2_CellLoss_24hr: Apredica 24-hour HepG2 Assay for Cell Loss (AID 2282908); details: high-content imaging;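 as to AC50: fit in both directions so a hit may be cell loss or gain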
# How it was run: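 Cell number is quantified by fluorescence imaging of Hoechst 33342-stained nuclei following dosing at 0.39–200 uM in 0.5% DMSO. Curves are fitted in both directions from the DMSO baseline.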
# [4] = APR_HepG2_MicrotubuleCSK_24hr: Apredica 24-hour HepG2 Assay for Microtubule CSK Stabilty (AID 2282909); details: HepG2 microtubule cytoskeleton imaging, actives raise or lower the signal
# How it was run: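 Steps: dose HepG2 for 24 h (0.39–200 uM, 0.5% DMSO); fix 30 min in 3.7% formaldehyde at room temperature; permeabilize; stain alpha-tubulin 60 min; image microtubule cytoskeleton at 20x. Signal change fitted in both directions relative to DMSO.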
# [5] = APR_HepG2_MitoticArrest_24hr: Apredica 24-hour HepG2 Assay for Mitotic Arrest (AID 2282910); details: high-content imaging, actives raise or lower the signal
# How it was run: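 HepG2 cells, 24 h exposure at 0.39-200 uM (10 concentrations, duplicate, 0.5% DMSO). Fixed, stained for phospho-histone H3 with Hoechst; imaged by high-content microscopy, bidirectional fit versus DMSO.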
# [6] = APR_HepG2_MitoMembPot_24hr: Apredica 24-hour HepG2 Assay for Mitochondrial Membrane Potential (AID 2282911); details: imaging, actives raise or lower the signal
# How it was run: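 HepG2 cells exposed 24 h to 0.39–200 uM compounds in duplicate, 0.5% v/v DMSO final. MitoTracker Red CMXRos 250 nM loaded 30 min before formaldehyde fixation; high-content imaging at 20x, bidirectional fit versus DMSO.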
# [7] = APR_HepG2_MitoMass_24hr: Apredica 24-hour HepG2 Assay for Mitochondrial Mass (AID 2282912); details: high-content imaging, actives raise or lower the signal
# How it was run: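 The liver line HepG2 was dosed in duplicate across a 0.39–200 uM series, with final DMSO held at 0.5% v/v, and harvested at 24 hr. High-content imaging measured mitochondrial dye staining.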
# [8] = APR_HepG2_p53Act_24hr: Apredica 24-hour HepG2 Assay for p53 Activation (AID 2282913); details: high-content imaging, actives raise or lower the signal;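 also: p53 protein immunofluorescence averaged per cell in HepG2 with Hoechst nuclei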
# How it was run: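 HepG2 cells exposed 24 h to compounds at 0.39–200 uM in duplicate, 0.5% v/v DMSO final; fixed, permeabilized, stained with anti-p53 antibody and Hoechst 33342; fluorescence imaging; bidirectional curve fit versus DMSO.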
# [9] = APR_HepG2_CellCycleArrest_72hr: Apredica 72-hour HepG2 Assay for Cell Cycle Arrest (AID 2282914); details: high-content imaging, actives raise or lower the signal
# How it was run: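 HepG2 cells exposed 72 h in duplicate to 0.39–200 uM compound, 0.5% DMSO final. Formaldehyde-fixed, Hoechst 33342-stained nuclei imaged at 20x, six fields per well; DNA content per valid cell quantified by cell-cycle image analysis, bidirectional fit versus DMSO.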
# [10] = APR_HepG2_CellLoss_72hr: Apredica 72-hour HepG2 Assay for Cell Loss (AID 2282915); details: high-content imaging
# How it was run: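 HepG2 cells exposed 72 h to compound at 0.39–200 uM (10 concentrations, duplicate) in 0.5% DMSO. Fixed with 3.7% formaldehyde and Hoechst 33342-stained. Imaged at 20x; nuclear count gives cell number, fitted bidirectionally versus DMSO.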
smiles,measurement,setting,value
O=C(O)C1C2CCC(O2)C1C(=O)O (configuration not stated),outcome,[1],inactive
same,outcome,[2],inactive
same,outcome,[3],inactive
same,outcome,[4],inactive
same,AC50,[5],26.6 µM (active)
same,outcome,[6],inactive
same,AC50,[7],41.4 µM (active)
same,AC50,[8],24.4 µM (active)
same,outcome,[9],inactive
same,AC50,[10],21.5 µM (active)
COC(=O)Nc1nc2ccccc2[nH]1,AC50,[1],15.4 µM (active)
same,outcome,[2],inactive
same,AC50,[3],7.04 µM (active)
same,outcome,[4],inactive
same,AC50,[5],3.45 µM (active)
same,outcome,[6],inactive
same,outcome,[7],inactive
same,AC50,[9],13.4 µM (active)
same,AC50,[10],5.59 µM (active)
c1ccc(NNc2ccccc2)cc1,outcome,[1],inactive
same,outcome,[2],inactive
same,outcome,[3],inactive
same,outcome,[4],inactive
same,outcome,[5],inactive
same,outcome,[6],inactive
same,outcome,[7],inactive
same,AC50,[8],110 µM (active)
same,AC50,[9],104 µM (active)
same,AC50,[10],97.9 µM (active)
CCC12COCN1COC2,AC50,[1],45.1 µM (active)
same,outcome,[2],inactive
same,outcome,[3],inactive
same,outcome,[4],inactive
same,AC50,[5],93.6 µM (active)
same,outcome,[6],inactive
same,outcome,[7],inactive
same,AC50,[8],86 µM (active)
same,outcome,[9],inactive
same,outcome,[10],inactive
CCCCCCCCCCCCCN1CC(C)OC(C)C1 (configuration not stated),outcome,[1],inactive
same,AC50,[2],105 µM (active)
same,AC50,[3],91.8 µM (active)
same,AC50,[4],166 µM (active)
same,AC50,[5],97.6 µM (active)
same,outcome,[6],inactive
same,AC50,[7],189 µM (active)
same,AC50,[8],66.8 µM (active)
same,AC50,[9],70.4 µM (active)
same,AC50,[10],78.9 µM (active)
Oc1ccc2ccc3cccc4ccc1c2c34,outcome,[1],inactive
same,outcome,[2],inactive
same,AC50,[3],77.9 µM (active)
same,outcome,[4],inactive
same,AC50,[5],82.2 µM (active)
same,AC50,[6],30.6 µM (active)
same,AC50,[7],31.9 µM (active)
same,outcome,[9],inactive
same,AC50,[10],84 µM (active)
COc1cc(C=O)cc2c1[C@H](COC(N)=O)[C@]1(OC(C)=O)ON2C[C@H]2[C@@H]1N2C(C)=O,outcome,[1],inactive
same,outcome,[2],inactive
same,outcome,[3],inactive
same,outcome,[4],inactive
same,outcome,[5],inactive
same,AC50,[6],0.474 µM (active)
same,outcome,[7],inactive
same,outcome,[8],inactive
same,outcome,[9],inactive
same,outcome,[10],inactive
CN(C)c1ccccc1,outcome,[1],inactive
same,outcome,[2],inactive
same,outcome,[3],inactive
same,outcome,[4],inactive
same,outcome,[5],inactive
same,outcome,[6],inactive
same,outcome,[7],inactive
same,outcome,[8],inactive
same,outcome,[9],inactive
same,outcome,[10],inactive
CCOc1cccc(C2(N3CCN(c4ccccc4)CC3)CCC(C)CC2)c1 (configuration not stated),outcome,[1],inactive
same,outcome,[2],inactive
same,outcome,[3],inactive
same,outcome,[4],inactive
same,outcome,[5],inactive
same,outcome,[6],inactive
same,outcome,[7],inactive
same,outcome,[8],inactive
same,outcome,[9],inactive
same,outcome,[10],inactive
CC(C)(C)OOC(=O)c1ccccc1,outcome,[1],inactive
same,AC50,[2],38.6 µM (active)
same,AC50,[3],33.3 µM (active)
same,AC50,[4],48.2 µM (active)
same,AC50,[5],20.5 µM (active)
same,AC50,[6],33.8 µM (active)
same,AC50,[7],34.1 µM (active)
same,AC50,[8],22.8 µM (active)
same,AC50,[9],21.8 µM (active)
same,AC50,[10],26.6 µM (active)
CC(O)CCO (configuration not stated),outcome,[1],inactive
same,outcome,[2],inactive
same,outcome,[3],inactive
same,outcome,[4],inactive
same,outcome,[5],inactive
same,outcome,[6],inactive
same,outcome,[7],inactive
same,outcome,[8],inactive
same,outcome,[9],inactive
same,outcome,[10],inactive
Brc1ccc(Oc2ccccc2)cc1,outcome,[1],inactive
same,outcome,[2],inactive
same,AC50,[3],114 µM (active)
same,outcome,[4],inactive
same,outcome,[5],inactive
same,outcome,[6],inactive
same,outcome,[7],inactive
same,outcome,[8],inactive
same,outcome,[9],inactive
same,AC50,[10],109 µM (active)
CCC(C)c1ccc(O)cc1 (configuration not stated),outcome,[1],inactive
same,outcome,[2],inactive
same,outcome,[3],inactive
same,outcome,[4],inactive
same,outcome,[5],inactive
same,outcome,[6],inactive
same,outcome,[7],inactive
same,outcome,[8],inactive
same,outcome,[9],inactive
same,outcome,[10],inactive
O=C1CCCO1,outcome,[1],inactive
same,outcome,[2],inactive
same,outcome,[3],inactive
same,outcome,[4],inactive
same,outcome,[5],inactive
same,outcome,[6],inactive
same,outcome,[7],inactive
same,outcome,[8],inactive
same,outcome,[9],inactive
same,outcome,[10],inactive
c1ccc(C2CO2)cc1 (configuration not stated),outcome,[1],inactive
same,outcome,[2],inactive
same,outcome,[3],inactive
same,outcome,[4],inactive
same,outcome,[5],inactive
same,outcome,[6],inactive
same,outcome,[7],inactive
same,outcome,[9],inactive
same,outcome,[10],inactive
ClCCOCCCl,outcome,[1],inactive
same,outcome,[2],inactive
same,outcome,[3],inactive
same,outcome,[4],inactive
same,outcome,[5],inactive
same,outcome,[6],inactive
same,outcome,[7],inactive
same,outcome,[8],inactive
same,outcome,[9],inactive
same,outcome,[10],inactive
O=C(Oc1ccc(Br)cc1)N1CCN2CCC1CC2,outcome,[1],inactive
same,outcome,[2],inactive
same,outcome,[3],inactive
same,outcome,[4],inactive
same,outcome,[5],inactive
same,outcome,[6],inactive
same,outcome,[7],inactive
same,outcome,[8],inactive
same,AC50,[9],96.3 µM (active)
same,AC50,[10],80.8 µM (active)
O=C(N[C@H](c1ccccc1)[C@@H]1CN2CCC1CC2)c1c(Cl)ccc(C(F)(F)F)c1Cl,AC50,[1],60.8 µM (active)
same,AC50,[2],88.8 µM (active)
same,AC50,[3],120 µM (active)
same,outcome,[4],inactive
same,AC50,[5],78.7 µM (active)
same,outcome,[6],inactive
same,outcome,[7],inactive
same,AC50,[8],101 µM (active)
same,AC50,[9],30.6 µM (active)
same,AC50,[10],64 µM (active)
ClC1=C(Cl)[C@]2(Cl)[C@H]3[C@H]([C@@H]4C=C[C@H]3C4)[C@@]1(Cl)C2(Cl)Cl,outcome,[1],inactive
same,AC50,[2],53.8 µM (active)
same,AC50,[3],46.5 µM (active)
same,outcome,[4],inactive
same,AC50,[5],25.4 µM (active)
same,outcome,[6],inactive
same,AC50,[7],48.1 µM (active)
same,AC50,[8],49.7 µM (active)
same,AC50,[9],16.2 µM (active)
same,AC50,[10],36.7 µM (active)
